Source: paper PMC12215968

Target: Ubiquitin-ribosomal protein eS31 fusion protein (UniProt P62979)
Assay: cross-link between two proteins; cross-linking mass spectrometry

Substance	listed as a hit
Ubiquitin-conjugating enzyme E2 N, P61088	yes
Ubiquitin carboxyl-terminal hydrolase 5, P45974	yes
Ubiquitin-conjugating enzyme E2 K, P61086	yes
